{"source": "the supplement of paper PMC10849652", "note": "Targets with a hit are over-represented here; the source holds about 7,900 in all. About 0.6% of all pairs of compound and target were hits.", "data": [{"compound": "CC1=CC=C(C=C1)SC2=C3C=C(SC3=CN=C2)C(=O)N", "assay": "log2 fold change, soluble protein after heating vs DMSO (PISA); higher = thermal stabilisation; K562 cells, 10 uM, 30 min; active = over 0.2 and 3.5 SD of the protein, either way, in both replicates (recomputed)", "how_it_was_run": "(§1)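 Thermal stability values are relative to control samples and come from duplicates. They are expressed as log2 fold changes. For measurement, K562 cells (2×10^6 cells/mL) received 10 μM compound for 30 min, and aliquots were heated for 3 min over 48°C-58°C, pooled, and extracted at 4°C in PBS with 0.5% NP-40. Soluble protein, the supernatant after 21,000xg for 90 min, was quantified by TMTpro 16plex LC-MS/MS with equalised channel sums.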", "values": [{"target": "CFAP36 isoform 2 (UniProt Q96G28)", "sequence (Q96G28 whole entry, looked up)": "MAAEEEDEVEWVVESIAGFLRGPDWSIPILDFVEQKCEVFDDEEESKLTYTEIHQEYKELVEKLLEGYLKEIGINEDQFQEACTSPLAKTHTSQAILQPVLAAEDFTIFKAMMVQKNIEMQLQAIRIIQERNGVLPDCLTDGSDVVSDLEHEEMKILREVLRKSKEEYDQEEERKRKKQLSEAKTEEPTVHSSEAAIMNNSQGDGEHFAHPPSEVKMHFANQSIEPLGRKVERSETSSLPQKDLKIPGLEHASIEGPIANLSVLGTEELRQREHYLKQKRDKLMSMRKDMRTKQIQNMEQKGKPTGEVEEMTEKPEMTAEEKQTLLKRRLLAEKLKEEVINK", "log2 fold change": "0.054 (inactive)"}, {"target": "CHPT1 (UniProt Q8WUD6)", "log2 fold change": "0.132 (inactive)"}, {"target": "CENPE (UniProt Q02224)", "log2 fold change": "0.022 (inactive)"}, {"target": "C22orf39 (UniProt Q6P5X5)", "sequence (Q6P5X5 whole entry, looked up)": "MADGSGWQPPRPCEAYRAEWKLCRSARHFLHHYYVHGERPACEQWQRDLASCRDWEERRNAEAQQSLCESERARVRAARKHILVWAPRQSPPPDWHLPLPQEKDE", "log2 fold change": "-0.058 (inactive)"}, {"target": "CASP10 isoform 4 (UniProt Q92851)", "sequence (Q92851 whole entry, looked up)": "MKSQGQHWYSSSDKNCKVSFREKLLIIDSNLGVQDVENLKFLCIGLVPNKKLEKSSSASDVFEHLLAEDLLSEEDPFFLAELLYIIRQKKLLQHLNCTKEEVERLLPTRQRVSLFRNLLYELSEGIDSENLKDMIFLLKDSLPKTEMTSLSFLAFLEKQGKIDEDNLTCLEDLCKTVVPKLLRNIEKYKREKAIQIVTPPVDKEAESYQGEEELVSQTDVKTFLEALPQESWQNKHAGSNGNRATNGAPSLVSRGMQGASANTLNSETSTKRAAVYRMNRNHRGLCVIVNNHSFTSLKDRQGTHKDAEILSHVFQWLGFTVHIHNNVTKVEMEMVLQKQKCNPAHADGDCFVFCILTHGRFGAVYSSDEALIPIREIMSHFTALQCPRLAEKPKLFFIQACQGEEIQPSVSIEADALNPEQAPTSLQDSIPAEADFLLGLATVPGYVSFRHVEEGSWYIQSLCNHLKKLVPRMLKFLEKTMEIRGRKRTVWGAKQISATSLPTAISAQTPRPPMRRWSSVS", "log2 fold change": "0.085 (inactive)"}, {"target": "COPS3 isoform 2 (UniProt Q9UNS2)", "sequence (Q9UNS2 whole entry, looked up)": "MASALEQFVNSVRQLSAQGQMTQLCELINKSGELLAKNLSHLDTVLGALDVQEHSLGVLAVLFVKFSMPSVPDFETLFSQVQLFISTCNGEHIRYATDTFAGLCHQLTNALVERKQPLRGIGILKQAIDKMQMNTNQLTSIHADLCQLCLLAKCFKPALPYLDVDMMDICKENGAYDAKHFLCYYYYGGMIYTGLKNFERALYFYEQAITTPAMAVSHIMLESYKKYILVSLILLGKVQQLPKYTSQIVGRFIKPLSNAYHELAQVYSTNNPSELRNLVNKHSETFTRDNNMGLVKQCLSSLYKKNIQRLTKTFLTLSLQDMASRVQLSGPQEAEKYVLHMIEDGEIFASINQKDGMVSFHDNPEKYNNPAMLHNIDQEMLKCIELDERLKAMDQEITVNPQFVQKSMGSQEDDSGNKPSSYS", "log2 fold change": "0.066 (inactive)"}, {"target": "COX7B (UniProt P24311)", "sequence (P24311 whole entry, looked up)": "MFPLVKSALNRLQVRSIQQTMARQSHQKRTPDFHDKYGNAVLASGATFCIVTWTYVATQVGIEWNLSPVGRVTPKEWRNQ", "log2 fold change": "0.045 (inactive)"}, {"target": "CCM2 isoform 2 (UniProt Q9BSQ5)", "sequence (Q9BSQ5 whole entry, looked up)": "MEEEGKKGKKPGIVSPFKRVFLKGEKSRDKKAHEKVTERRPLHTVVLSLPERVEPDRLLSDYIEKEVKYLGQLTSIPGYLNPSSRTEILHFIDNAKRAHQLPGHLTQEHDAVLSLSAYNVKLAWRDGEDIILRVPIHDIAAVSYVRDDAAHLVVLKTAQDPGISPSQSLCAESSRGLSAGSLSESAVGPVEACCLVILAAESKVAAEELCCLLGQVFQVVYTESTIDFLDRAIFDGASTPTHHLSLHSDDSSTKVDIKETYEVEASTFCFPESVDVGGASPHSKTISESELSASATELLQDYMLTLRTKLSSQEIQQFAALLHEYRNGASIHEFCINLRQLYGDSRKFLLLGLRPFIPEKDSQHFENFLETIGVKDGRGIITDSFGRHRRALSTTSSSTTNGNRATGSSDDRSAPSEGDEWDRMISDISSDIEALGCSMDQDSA", "log2 fold change": "-0.124 (inactive)"}, {"target": "CCNT2 (UniProt O60583)", "log2 fold change": "-0.057 (inactive)"}, {"target": "CRTC1 isoform 2 (UniProt Q6UUV9)", "log2 fold change": "-0.086 (inactive)"}, {"target": "CDK5 (UniProt Q00535)", "log2 fold change": "0.001 (inactive)"}, {"target": "C15orf41 (UniProt Q9Y2V0)", "log2 fold change": "-0.017 (inactive)"}, {"target": "CCDC167 (UniProt Q9P0B6)", "sequence (Q9P0B6 whole entry, looked up)": "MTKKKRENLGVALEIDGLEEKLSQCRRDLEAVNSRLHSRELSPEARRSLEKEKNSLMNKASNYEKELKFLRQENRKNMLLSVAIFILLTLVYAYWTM", "log2 fold change": "-0.007 (inactive)"}, {"target": "C6orf120 (UniProt Q7Z4R8)", "log2 fold change": "0.018 (inactive)"}, {"target": "C9orf72 (UniProt Q96LT7)", "sequence (Q96LT7 whole entry, looked up)": "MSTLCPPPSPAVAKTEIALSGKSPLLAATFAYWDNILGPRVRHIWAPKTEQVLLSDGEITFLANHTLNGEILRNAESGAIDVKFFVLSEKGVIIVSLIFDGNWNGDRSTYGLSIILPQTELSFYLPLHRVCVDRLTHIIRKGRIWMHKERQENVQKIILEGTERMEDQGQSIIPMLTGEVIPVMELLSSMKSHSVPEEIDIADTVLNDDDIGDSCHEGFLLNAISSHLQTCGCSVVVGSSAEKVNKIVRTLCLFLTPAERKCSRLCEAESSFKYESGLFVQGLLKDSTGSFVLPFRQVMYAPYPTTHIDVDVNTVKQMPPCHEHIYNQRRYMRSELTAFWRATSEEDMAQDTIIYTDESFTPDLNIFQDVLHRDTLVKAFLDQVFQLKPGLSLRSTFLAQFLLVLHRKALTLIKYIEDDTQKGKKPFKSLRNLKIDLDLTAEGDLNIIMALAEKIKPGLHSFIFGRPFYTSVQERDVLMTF", "log2 fold change": "0.027 (inactive)"}, {"target": "C19orf54 (UniProt Q5BKX5)", "sequence (Q5BKX5 whole entry, looked up)": "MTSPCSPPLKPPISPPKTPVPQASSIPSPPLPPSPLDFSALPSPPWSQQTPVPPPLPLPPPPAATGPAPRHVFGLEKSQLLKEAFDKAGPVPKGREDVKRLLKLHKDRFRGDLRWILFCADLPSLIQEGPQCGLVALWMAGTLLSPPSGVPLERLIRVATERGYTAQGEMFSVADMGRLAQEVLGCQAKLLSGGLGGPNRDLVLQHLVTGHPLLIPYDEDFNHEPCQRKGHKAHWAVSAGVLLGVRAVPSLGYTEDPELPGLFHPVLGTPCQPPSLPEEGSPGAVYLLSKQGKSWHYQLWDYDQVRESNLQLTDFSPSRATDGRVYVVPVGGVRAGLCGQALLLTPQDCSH", "log2 fold change": "0.127 (inactive)"}, {"target": "CDK19 (UniProt Q9BWU1)", "log2 fold change": "0.246 (inactive)"}, {"target": "CASP9 (UniProt P55211)", "sequence (P55211 whole entry, looked up)": "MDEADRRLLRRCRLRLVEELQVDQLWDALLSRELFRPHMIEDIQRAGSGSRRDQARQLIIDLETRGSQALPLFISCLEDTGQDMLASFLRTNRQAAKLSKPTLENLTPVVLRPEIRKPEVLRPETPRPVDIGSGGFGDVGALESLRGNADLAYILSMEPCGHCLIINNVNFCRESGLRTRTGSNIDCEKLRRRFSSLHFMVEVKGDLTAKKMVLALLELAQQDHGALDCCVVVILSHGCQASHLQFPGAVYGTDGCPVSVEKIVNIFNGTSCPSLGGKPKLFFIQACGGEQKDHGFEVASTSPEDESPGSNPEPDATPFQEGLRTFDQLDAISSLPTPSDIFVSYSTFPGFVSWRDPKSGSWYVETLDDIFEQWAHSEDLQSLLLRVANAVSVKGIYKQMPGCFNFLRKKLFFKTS", "log2 fold change": "0.032 (inactive)"}, {"target": "CRTC3 (UniProt Q6UUV7)", "log2 fold change": "0.033 (inactive)"}, {"target": "CIR1 (UniProt Q86X95)", "log2 fold change": "0.047 (inactive)"}, {"target": "CDK8 (UniProt P49336)", "sequence (P49336 whole entry, looked up)": "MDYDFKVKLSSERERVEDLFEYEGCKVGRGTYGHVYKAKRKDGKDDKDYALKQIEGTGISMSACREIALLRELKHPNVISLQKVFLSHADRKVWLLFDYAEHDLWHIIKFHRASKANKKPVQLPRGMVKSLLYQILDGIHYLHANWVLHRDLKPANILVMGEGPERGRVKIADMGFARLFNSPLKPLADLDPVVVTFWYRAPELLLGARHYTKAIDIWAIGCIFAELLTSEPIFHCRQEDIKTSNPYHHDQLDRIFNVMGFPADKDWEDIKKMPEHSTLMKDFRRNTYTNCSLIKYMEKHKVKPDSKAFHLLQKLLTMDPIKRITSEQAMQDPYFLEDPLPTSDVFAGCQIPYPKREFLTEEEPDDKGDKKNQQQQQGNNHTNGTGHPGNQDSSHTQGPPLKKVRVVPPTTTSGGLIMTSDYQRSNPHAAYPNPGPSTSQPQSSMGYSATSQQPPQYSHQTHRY", "log2 fold change": "0.322 (inactive)"}, {"target": "CHAF1A (UniProt Q13111)", "log2 fold change": "0.087 (inactive)"}, {"target": "CORO2A (UniProt Q92828)", "log2 fold change": "0.01 (inactive)"}, {"target": "CSNK1D (UniProt P48730)", "sequence (P48730 whole entry, looked up)": "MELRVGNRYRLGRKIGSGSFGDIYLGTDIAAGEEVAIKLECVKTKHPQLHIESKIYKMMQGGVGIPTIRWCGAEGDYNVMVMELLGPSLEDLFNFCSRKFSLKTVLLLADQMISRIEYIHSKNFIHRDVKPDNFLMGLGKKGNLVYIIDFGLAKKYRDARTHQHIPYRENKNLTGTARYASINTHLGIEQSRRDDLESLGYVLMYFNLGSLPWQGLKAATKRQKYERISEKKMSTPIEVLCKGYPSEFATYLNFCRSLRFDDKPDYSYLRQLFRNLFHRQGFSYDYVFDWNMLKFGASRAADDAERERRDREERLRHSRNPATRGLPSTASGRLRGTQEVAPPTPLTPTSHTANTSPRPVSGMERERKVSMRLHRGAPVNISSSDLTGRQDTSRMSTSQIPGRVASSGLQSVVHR", "log2 fold change": "-0.033 (inactive)"}, {"target": "CDCA2 (UniProt Q69YH5)", "log2 fold change": "-0.047 (inactive)"}, {"target": "CMTM3 (UniProt Q96MX0)", "sequence (Q96MX0 whole entry, looked up)": "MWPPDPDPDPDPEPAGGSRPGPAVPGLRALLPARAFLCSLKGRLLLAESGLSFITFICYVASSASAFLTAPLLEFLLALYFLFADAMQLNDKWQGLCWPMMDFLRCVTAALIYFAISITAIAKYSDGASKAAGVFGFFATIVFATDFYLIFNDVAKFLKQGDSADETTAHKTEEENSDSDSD", "log2 fold change": "0.117 (inactive)"}, {"target": "CDK17 isoform 2 (UniProt Q00537)", "log2 fold change": "0.061 (inactive)"}, {"target": "CDKN1B (UniProt P46527)", "sequence (P46527 whole entry, looked up)": "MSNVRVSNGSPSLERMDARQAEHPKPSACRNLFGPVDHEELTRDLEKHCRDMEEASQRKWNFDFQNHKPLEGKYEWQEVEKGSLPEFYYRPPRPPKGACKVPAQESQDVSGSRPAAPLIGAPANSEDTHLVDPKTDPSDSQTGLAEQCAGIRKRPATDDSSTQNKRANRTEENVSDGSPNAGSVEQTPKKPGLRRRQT", "log2 fold change": "-0.026 (inactive)"}, {"target": "CAB39L (UniProt Q9H9S4)", "sequence (Q9H9S4 whole entry, looked up)": "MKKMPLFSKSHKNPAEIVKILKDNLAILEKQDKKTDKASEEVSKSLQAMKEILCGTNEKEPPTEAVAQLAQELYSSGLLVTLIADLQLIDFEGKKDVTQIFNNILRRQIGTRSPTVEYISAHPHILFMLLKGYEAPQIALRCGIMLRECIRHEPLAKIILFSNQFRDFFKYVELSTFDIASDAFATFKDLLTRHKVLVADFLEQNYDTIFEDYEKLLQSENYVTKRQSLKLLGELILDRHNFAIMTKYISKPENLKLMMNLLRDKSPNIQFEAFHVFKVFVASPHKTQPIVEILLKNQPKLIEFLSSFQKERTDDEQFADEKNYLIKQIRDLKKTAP", "log2 fold change": "0.004 (inactive)"}, {"target": "CHST10 (UniProt O43529)", "log2 fold change": "-0.092 (inactive)"}, {"target": "CLN8 (UniProt Q9UBY8)", "log2 fold change": "-0.085 (inactive)"}]}, {"compound": "CC1=NC(=CC=C1)C2=C(N=C(N2)C(C)(C)C)C3=CC4=NC=CN=C4C=C3", "assay": "log2 fold change, soluble protein after heating vs DMSO (PISA); higher = thermal stabilisation; K562 cells, 10 uM, 30 min; active = over 0.2 and 3.5 SD of the protein, either way, in both replicates (recomputed)", "how_it_was_run": "as §1", "values": [{"target": "CFAP36 isoform 2 (UniProt Q96G28)", "log2 fold change": "0.066 (inactive)"}, {"target": "CENPE (UniProt Q02224)", "log2 fold change": "-0.096 (inactive)"}, {"target": "C22orf39 (UniProt Q6P5X5)", "log2 fold change": "-0.008 (inactive)"}, {"target": "CASP10 isoform 4 (UniProt Q92851)", "log2 fold change": "0 (inactive)"}, {"target": "COPS3 isoform 2 (UniProt Q9UNS2)", "log2 fold change": "-0.128 (inactive)"}, {"target": "COX7B (UniProt P24311)", "log2 fold change": "0.094 (inactive)"}, {"target": "CCM2 isoform 2 (UniProt Q9BSQ5)", "log2 fold change": "-0.002 (inactive)"}, {"target": "CRTC1 isoform 2 (UniProt Q6UUV9)", "log2 fold change": "0.073 (inactive)"}, {"target": "CDK5 (UniProt Q00535)", "log2 fold change": "-0.008 (inactive)"}, {"target": "C15orf41 (UniProt Q9Y2V0)", "log2 fold change": "-0.002 (inactive)"}, {"target": "CCDC167 (UniProt Q9P0B6)", "log2 fold change": "-0.042 (inactive)"}, {"target": "C6orf120 (UniProt Q7Z4R8)", "log2 fold change": "-0.094 (inactive)"}, {"target": "C9orf72 (UniProt Q96LT7)", "log2 fold change": "-0.014 (inactive)"}, {"target": "C19orf54 (UniProt Q5BKX5)", "log2 fold change": "-0.104 (inactive)"}, {"target": "CASP9 (UniProt P55211)", "log2 fold change": "0.021 (inactive)"}, {"target": "COG2 (UniProt Q14746)", "log2 fold change": "0.096 (inactive)"}, {"target": "CCNC (UniProt P24863)", "log2 fold change": "0.031 (inactive)"}, {"target": "CIR1 (UniProt Q86X95)", "log2 fold change": "-0.018 (inactive)"}, {"target": "CDK8 (UniProt P49336)", "log2 fold change": "0.064 (inactive)"}, {"target": "COX17 (UniProt Q14061)", "log2 fold change": "0.024 (inactive)"}, {"target": "CHAF1A (UniProt Q13111)", "log2 fold change": "-0.116 (inactive)"}, {"target": "CRYM-AS1 (UniProt A6NIL9)", "log2 fold change": "-0.224 (inactive)"}, {"target": "CSNK1D (UniProt P48730)", "log2 fold change": "-0.018 (inactive)"}, {"target": "CDCA2 (UniProt Q69YH5)", "log2 fold change": "-0.299 (inactive)"}, {"target": "CMTM3 (UniProt Q96MX0)", "log2 fold change": "-0.027 (inactive)"}, {"target": "CDK17 isoform 2 (UniProt Q00537)", "log2 fold change": "-0.051 (inactive)"}, {"target": "CDKN1B (UniProt P46527)", "log2 fold change": "0 (inactive)"}, {"target": "CAB39L (UniProt Q9H9S4)", "log2 fold change": "-0.043 (inactive)"}, {"target": "CHST10 (UniProt O43529)", "log2 fold change": "-0.052 (inactive)"}]}, {"compound": "CCCCN(Cc1ccc(C(=O)NO)cc1)C(=O)Nc1ccccc1 [Nexturastat A]", "assay": "log2 fold change, soluble protein after heating vs DMSO (PISA); higher = thermal stabilisation; K562 cells, 10 uM, 30 min; active = over 0.2 and 3.5 SD of the protein, either way, in both replicates (recomputed)", "how_it_was_run": "as §1", "values": [{"target": "CFAP36 isoform 2 (UniProt Q96G28)", "log2 fold change": "0.023 (inactive)"}, {"target": "CHPT1 (UniProt Q8WUD6)", "log2 fold change": "0.114 (inactive)"}, {"target": "C22orf39 (UniProt Q6P5X5)", "log2 fold change": "-0.024 (inactive)"}, {"target": "CASP10 isoform 4 (UniProt Q92851)", "log2 fold change": "0.125 (inactive)"}, {"target": "COPS3 isoform 2 (UniProt Q9UNS2)", "log2 fold change": "-0.113 (inactive)"}, {"target": "COX7B (UniProt P24311)", "log2 fold change": "-0.056 (inactive)"}, {"target": "CCM2 isoform 2 (UniProt Q9BSQ5)", "log2 fold change": "0.102 (inactive)"}, {"target": "CCNT2 (UniProt O60583)", "log2 fold change": "0.348 (inactive)"}, {"target": "CRTC1 isoform 2 (UniProt Q6UUV9)", "log2 fold change": "0.24 (inactive)"}, {"target": "CDK5 (UniProt Q00535)", "log2 fold change": "-0.002 (inactive)"}, {"target": "C15orf41 (UniProt Q9Y2V0)", "log2 fold change": "-0.006 (inactive)"}, {"target": "CCDC167 (UniProt Q9P0B6)", "log2 fold change": "0.022 (inactive)"}, {"target": "C9orf72 (UniProt Q96LT7)", "log2 fold change": "-0.102 (inactive)"}, {"target": "C19orf54 (UniProt Q5BKX5)", "log2 fold change": "-0.025 (inactive)"}, {"target": "CDK19 (UniProt Q9BWU1)", "log2 fold change": "-0.039 (inactive)"}, {"target": "CASP9 (UniProt P55211)", "log2 fold change": "0.045 (inactive)"}, {"target": "CRTC3 (UniProt Q6UUV7)", "log2 fold change": "-0.049 (inactive)"}, {"target": "COG2 (UniProt Q14746)", "log2 fold change": "0.432 (inactive)"}, {"target": "CCNC (UniProt P24863)", "log2 fold change": "0.008 (inactive)"}, {"target": "CIR1 (UniProt Q86X95)", "log2 fold change": "0.199 (inactive)"}, {"target": "CDK8 (UniProt P49336)", "log2 fold change": "-0.125 (inactive)"}, {"target": "COX17 (UniProt Q14061)", "log2 fold change": "0 (inactive)"}, {"target": "CHAF1A (UniProt Q13111)", "log2 fold change": "0.088 (inactive)"}, {"target": "CRYM-AS1 (UniProt A6NIL9)", "log2 fold change": "0.332 (inactive)"}, {"target": "CSNK1D (UniProt P48730)", "log2 fold change": "0.117 (inactive)"}, {"target": "CDCA2 (UniProt Q69YH5)", "log2 fold change": "0.638 (active)"}, {"target": "CMTM3 (UniProt Q96MX0)", "log2 fold change": "-0.119 (inactive)"}, {"target": "CDK17 isoform 2 (UniProt Q00537)", "log2 fold change": "0.172 (inactive)"}, {"target": "CDKN1B (UniProt P46527)", "log2 fold change": "0.148 (inactive)"}, {"target": "CAB39L (UniProt Q9H9S4)", "log2 fold change": "0.003 (inactive)"}, {"target": "CHST10 (UniProt O43529)", "log2 fold change": "0.05 (inactive)"}]}]}
